Measurements taken from PubChem BioAssay AID1347075 (National Center for Advancing Translational Sciences (NCATS), 2019).
About 5,500 (1.4%) of roughly 400,000 compounds were called active. Entries that show only a call come without a potency. Another 9% or so got no clear call; they are omitted. The call rests on the fitted dose curve; in most records, active means well fitted cell-killing curve with a large enough effect; inconclusive means small, poorly fitted or top-dose-only effect, or effect the other way; inactive means flat fitted curve, though single readings scatter. For the sample, actives were picked, then their nearest neighbours and some compounds at random.

Test: qHTS assay for MDR1-selective chemotherapeutics: Primary screen using the parental adenocarcinoma cell KB-3-1; further: nearly all actives have a fitted effect of over 60% in size
Conditions: KB-3-1 viability, CellTiter-Glo ATP luminescence, 72 h; series mostly up to 46.1 µM
Summary of the method: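 KB-3-1 cells, DMEM (no phenol red) + 10% FBS; compound by pin transfer, 72 h, 37 °C. Readout: CellTiter-Glo luminescence after 10 min. Data normalized, curve-fitted.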
Potency means the concentration at half of the fitted maximal effect.

Compound	Potency
Cc1ccc(CNS(=O)(=O)c2ccc(C(=O)N(C)C)s2)cc1	inactive
CC(O)(c1cccc(F)c1)c1nc(-c2ccc3c(c2)OCO3)cs1 (stereo unspecified)	inactive
CCn1c(=O)c(=O)n(CC)c2cc(S(=O)(=O)N3CCc4ccccc43)ccc21	20.6 µM (active)
COc1ccccc1N1CCN(C(=O)c2ccc(NC3=NC4CS(=O)(=O)CC4S3)cc2)CC1 (stereo unspecified)	inactive
CC(C)c1nnc(NC(=O)COC(=O)/C=C/c2ccc([N+](=O)[O-])cc2)s1	inactive
c1ccc(Cc2cc[n+](Cc3ccccc3)cc2)cc1	18.4 µM (active)
O=C(Nc1nc2ccc([N+](=O)[O-])cc2s1)c1ccc(S(=O)(=O)N2CCCc3ccccc32)cc1	2.06 µM (active)
O=C(NNC(=O)c1cc(S(=O)(=O)N2CCCCC2)ccc1Cl)c1ccccc1O	inactive
Cc1ccccc1CNC(=O)c1cccc(NC(=O)c2nsc3ccccc23)c1	inactive
Cc1ccc2cccc(NC(=O)c3cccc4ccccc34)c2n1	inactive
Cc1noc(C)c1COC(=O)COc1ccc(-c2ccccc2)cc1	inactive
CCOc1ccc(N(CC)S(=O)(=O)N2CCCC(C(=O)NCc3ccc(SC)cc3)C2)cc1 (stereo unspecified)	inactive
COc1cccc(CNC(=O)c2nnn(CC(=O)Nc3cc(Cl)ccc3C)c2N)c1	inactive
CCOC(=O)c1ccc(NC(=O)C2CC(=O)NC(=Nc3ccc(C)c(C)c3)S2)cc1 (stereo unspecified)	inactive
CC1CCN(S(=O)(=O)c2ccc3c(ccn3CCC(=O)NCc3ccc(N(C)C)cc3)c2)CC1	inactive
CC1(C)Cc2ccccc2-c2c[nH]c(=O)n21	inactive
Nc1ccccc1N	inactive
CC(=O)c1c(C)[nH]c(C(=O)COC(=O)CCOc2ccc(C)cc2)c1C	inactive
CCN(CC)c1ccc(NC(=O)c2ccc(Cl)nc2)cc1	5.17 µM (active)
NC(=O)CSc1nc2c(oc3ccccc32)c(=O)n1Cc1ccccc1	inactive
Cc1ccc(S(=O)(=O)N2CCN(C)CC2)cc1	inactive
CCCC[C@H]1COCCS(=O)(=O)N1Cc1cccc(Cl)c1	inactive
O=C(Nc1cc(Br)ccc1F)c1nc[nH]c1C(=O)NCc1ccccc1	inactive
CCOc1ccc(NC(=O)C(=O)NCCc2csc3nc(-c4ccccc4F)nn23)cc1	inactive

Compound	Potency
CCS(=O)(=O)N1CCC(n2c(C)nc3cccnc32)CC1	inactive
CCOc1ccc(NC(=O)C(CC(C)C)N2Cc3ccccc3C2=O)cc1 (stereo unspecified)	inactive
Cc1ccc(Nc2ccccc2N)cc1	20.6 µM (active)
CCC(=O)Nc1cccc(-c2nc3cc(C)ccc3o2)c1	inactive
COc1cc(CNCCSc2nnnn2C)ccc1OCc1c(F)cccc1Cl	18.4 µM (active)
Cc1nn(-c2ccccc2)c(C)c1NC(=O)COC(=O)c1cc(Cl)ccc1O	inactive
COc1cccc(C(=O)Nc2ccc(N3CCN(C(=O)c4ccco4)CC3)cc2)c1	4.61 µM (active)
O=C(Nc1ccccc1F)c1ccc(S(=O)(=O)N2CCCCCC2)cc1	inactive
Cc1ccc(C)c(N2CCN(C(=O)Cc3c(C(=O)O)c(C)cn3C)CC2)c1	inactive
COc1ccccc1CC1(C)C(=O)Nc2ccc(OC(F)(F)F)cc21 (stereo unspecified)	inactive
Cn1c(NCc2cccnc2)nc2cc(-c3ccc(F)cc3)sc2c1=O	inactive
CCOC(=O)c1nnn(CC(=O)NC(=O)Nc2ccccc2F)c1C(=O)OCC	inactive
COC(=O)c1ccc(NC(=O)c2cc(S(=O)(=O)N3CCC(C)CC3)cn2C)cc1	inactive
O=C(NCc1ccc2c(c1)CCN2C(=O)c1ccccc1)c1ccccc1	inactive
CC(C)(C)OC(=O)NCCCCCNC(=O)c1nc[nH]c1C(=O)NCc1ccccc1	inactive
COc1ccccc1-c1noc(-c2ccc(NCc3ccccc3)c([N+](=O)[O-])c2)n1	inactive
CCCCc1c(-c2ccc(Br)cc2)ncn1CCc1ccccc1OC	16.4 µM (active)
Cc1ccc2c(c1)C1CN(C)CCC1N2C(=O)c1ccccc1NS(=O)(=O)c1ccc(F)cc1C (stereo unspecified)	inactive
Cc1ccc(Nc2nc3ccccc3nc2-n2nc(C)cc2C)c(Cl)c1	inactive
COC(=O)c1cc(OCC(=O)NC2CCCc3ccccc32)cc(C(=O)OC)c1 (stereo unspecified)	inactive
COc1ccc(OC)c(NC(=O)C2CCCN(S(=O)(=O)c3ccc4c(c3)CCCC(=O)N4)C2)c1 (stereo unspecified)	inactive
CNC(=O)c1ccsc1NC(=O)c1ccc(S(=O)(=O)N2CCc3ccccc32)cc1	inactive
CCOC(=O)CSC1=Nc2ccccc2C2=NC(CCC(=O)NCc3ccc(F)cc3)C(=O)N12 (stereo unspecified)	inactive
Cc1ccc(Cl)cc1NC(=O)C(C)n1nnc2sc(-c3ccccc3)cc2c1=O (stereo unspecified)	inactive

Compound	Potency
Nc1ncnc2nnsc12	inactive
Cc1cc(C)cc(NS(=O)(=O)c2ccc(-c3cc(C)no3)s2)c1	3.26 µM (active)
CCc1ccc(Sc2cc(C(=O)NCCCOC(C)C)c3ccccc3n2)cc1	inactive
COc1cccc(-c2nc(S(=O)(=O)c3ccc(C)cc3)c(NCc3ccccc3)o2)c1	inactive
CCOC(=O)N1CCN(S(=O)(=O)c2ccc(C(=O)Nc3ccc(F)cc3F)cc2)CC1	4.61 µM (active)
CC(=O)Nc1ccc(S(=O)(=O)N2CCN(c3ccccc3)CC2)cc1	inactive
CCCOc1ccccc1C1CC(=O)Nc2cc3c(cc21)OCO3 (stereo unspecified)	2.59 µM (active)
CC(=O)N1CCc2cc(S(=O)(=O)NC(Cc3ccccc3)C(=O)NCc3ccc(C)cc3)ccc21 (stereo unspecified)	inactive
COc1ccc(CCNc2ncnc3c2cnn3-c2ccc(C)cc2)cc1	inactive
N#CC1=C(SCc2ccccc2)NC(=O)C(C#N)C12CCCC2 (stereo unspecified)	11.6 µM (active)
CSc1oc(-c2cccs2)nc1S(=O)(=O)c1ccc(Br)cc1	inactive
Cc1nn(C(C)C(=O)NCCc2ccccc2)c(=O)c2c1sc1ccccc12 (stereo unspecified)	inactive
Cn1c(=O)c2c(nc(SCC(=O)Nc3ccc(F)cc3)n2Cc2ccc(Cl)cc2)n(C)c1=O	inactive
COCCNC(=O)CSc1nc(-c2ccccc2)[nH]c1-c1ccc(C)cc1	inactive
CC1=C(C(=O)Nc2ccccc2Cl)C(c2cccs2)n2ncnc2N1 (stereo unspecified)	inactive
CCCCn1cc(S(=O)(=O)c2ccc(OCC)cc2)c(=O)c2cc(OC)c(OC)cc21	inactive
Cc1cc(C(=O)CSc2nc(N)cc(=O)[nH]2)c(C)n1CCc1ccc(Cl)cc1	inactive
CC(C)C1N=C2c3ccccc3N=C(SCC(=O)c3ccc(O)c(O)c3)N2C1=O (stereo unspecified)	23.1 µM (active)
O=[N+]([O-])c1ccc(C=Nc2ccc(Cl)cc2Cl)s1	16.4 µM (active)
Cc1ccsc1C1C(C#N)=C(N)OC2=C1C(=O)CC(C)C2 (stereo unspecified)	inactive
COc1ccc(-c2onc(C)c2C)cc1S(=O)(=O)NCC1CCN(Cc2cccc(F)c2)CC1	inactive
COc1cc(OC)cc(C(=O)N[C@H](C(=O)Nc2nc3ccccc3[nH]2)C(C)C)c1	1.64 µM (active)
Cc1c(Nc2cc(N3CCCC(C)C3)c3nonc3c2[N+](=O)[O-])c(=O)n(-c2ccccc2)n1C (stereo unspecified)	inactive
O=C(NCCC1=CCCCC1)c1ccc2c(c1)N(Cc1ccccc1F)C(=O)c1ccccc1S2(=O)=O	inactive

Compound	Potency
COCCn1cnc2c1c(=O)n(Cc1ccc(Br)cc1)c(=O)n2Cc1ccccc1	inactive
COc1ccc(NC(=O)CCCN2C(=O)CCn3nc(-c4cn(C)c5ccccc45)cc32)cc1OC	inactive
COc1cc(NC(=O)Cn2nc(-c3ccc(C)c(C)c3)ccc2=O)cc(OC)c1	inactive
CCc1ccccc1NC(=O)CSc1nc(C)c(C(=O)Nc2ccccc2)c(-c2ccc(Cl)cc2)c1C#N	inactive
O=S(=O)(Nc1ccc2nc(-c3cccc(Cl)c3)oc2c1)c1ccccc1	inactive
Cc1ccc(C(=O)C[n+]2cc(-c3ccccc3)n3c2CCCCC3)cc1	8.2 µM (active)
COc1ccc(OC)c(CNC(=O)Cn2nc(C)c3c(C)n(-c4ccccc4)nc3c2=O)c1	inactive
COc1ccc(NS(=O)(=O)c2ccc(NC(C)=O)cc2)cc1OC	14.6 µM (active)
CCOC(=O)c1cc2c(=O)n3ccccc3nc2n(CC2CCCO2)c1=NC(=O)c1ccccc1Br (stereo unspecified)	inactive
Cc1cc(=O)oc2cc(OC(C)C(=O)NCCc3ccc(S(N)(=O)=O)cc3)ccc12 (stereo unspecified)	inactive
Fc1ccccc1Cc1ccc(Cl)nn1	inactive
COc1ccc(/C=C2/CCCc3ccccc3C2=O)cc1	0.651 µM (active)
CCOC(=O)C=Cc1ccc(C(=O)OCC)[nH]1	7.31 µM (active)
CC(=O)Nc1ccc2nc(NC(=O)CS(=O)(=O)c3ccc(F)cc3)sc2c1	inactive
COc1ccc(O)c(/C=N/N=C/c2cccc([N+](=O)[O-])c2)c1	inactive
Cc1ccc(-c2noc(CSc3nnc(-c4ccc(Cl)cc4)n3C)n2)cc1	inactive
COc1ccc(CNC(=O)COCc2cc(-c3cccs3)on2)cc1OC	inactive
CCOC(=O)c1c(NC(=O)CSc2cn(CCNC(=O)c3cccc(C(F)(F)F)c3)c3ccccc23)sc2c1CCC2	inactive
NS(=O)(=O)c1ccc(CNC(=O)c2cccc(S(=O)(=O)N3CCc4ccccc43)c2)cc1	inactive
CCc1ccc(C(=O)CC2(O)C(=O)N(CCc3ccccc3)c3ccc(Br)cc32)cc1 (stereo unspecified)	inactive
Cc1cccn2c(=O)c(C(=O)NC(C)c3ccccc3)cnc12 (stereo unspecified)	inactive
COc1ccccc1C(=O)NCCn1cc(SCc2ccccc2Cl)c2ccccc21	inactive
CC1(C)CCSC(/C=C/c2ccccc2)=N1	14.6 µM (active)
Cc1nn(-c2ccccc2)c(C)c1NC(=O)COc1ccc(Cl)cc1Cl	5.17 µM (active)
